# According to ChEMBL document CHEMBL1961873, “Compounds: GSK PKIS; Assays: Nanosyn kinase panel” (2012):
# Several values for one entry are separate records, joined by “and”; a condition that tells them apart may be missing. Identical values can stand only once.
# Biological target: T1, Aurora kinase C (Homo sapiens) (UniProt Q9UQB9);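 also: reported value is a mean inhibition of Aurora-C from the GSK PKIS screening panel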
# T1 sequence (whole entry): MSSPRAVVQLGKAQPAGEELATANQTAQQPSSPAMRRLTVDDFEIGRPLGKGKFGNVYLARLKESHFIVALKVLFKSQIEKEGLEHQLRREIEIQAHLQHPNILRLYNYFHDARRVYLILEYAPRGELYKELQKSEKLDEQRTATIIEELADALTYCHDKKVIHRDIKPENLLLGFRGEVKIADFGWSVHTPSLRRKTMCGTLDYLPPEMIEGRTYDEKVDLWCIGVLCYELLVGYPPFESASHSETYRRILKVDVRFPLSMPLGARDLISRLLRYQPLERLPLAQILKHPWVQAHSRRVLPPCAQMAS
# Details: at 1 µM
row,Compound,inhibition
1,Cc1nnc(-c2cccc(-c3ccc(C(=O)NCC4CC4)cc3)c2)o1,-4.74%
2,COc1cc2c(cc1Nc1nc(Nc3cccc(F)c3C(N)=O)c3cc[nH]c3n1)N(C(=O)CN1CCN(C(C)C)CC1)CC2,3.25%
3,COc1cc(N2CCN(C(C)C)CC2)ccc1Nc1nc(Nc2cccc(F)c2C(=O)O)c2cc[nH]c2n1,-0.44%
4,NC(=O)c1ccc2c(-c3ccnc(NCCCO)n3)c(-c3ccc(F)cc3)nn2c1,6.84%
5,COc1ccccc1-c1cc(/C=C2\C(=O)Nc3ncc(Br)cc32)cc(Br)c1O,87.5%
6,COC(=O)Nc1nc2ccc(Oc3ccc(NC(=O)Nc4cc(C(F)(F)F)ccc4F)cc3)cc2s1,50.4%
7,CN1CCC(C(=O)Nc2n[nH]c3nc(-c4ccc(O)cc4)c(Br)cc23)CC1,-7.86% and 5.17%
8,CCOc1ccc2c(-c3ccnc(Nc4cc(OC)cc(C(F)(F)F)c4)n3)cnn2n1,4.09%
9,CC1=C(C(=O)Nc2ccc3[nH]ncc3c2)C(c2ccc(F)cc2)N=C(c2ccc(C(F)(F)F)nc2)N1 (stereo unspecified),21.3%
10,Nc1ncnc2occ(-c3ccc(NC(=O)Nc4cc(C(F)(F)F)ccc4F)cc3)c12,92.5% and 68.8%
11,CCS(=O)(=O)c1ccc(OC)c(Nc2ncc(-c3cccc(C(C)=O)c3)o2)c1,-0.45%
12,FC(F)(F)CNc1nccc(-c2cnn3ncccc23)n1,2.77%
13,CN(C)CCNC(=O)Nc1ccc(N(C)c2ccnc(Nc3ccc(CS(C)(=O)=O)cc3)n2)cc1,94.5%
14,Nc1nccc(-c2c(-c3ccc(F)cc3)ncn2C2CCNCC2)n1,-5.53% and -3.08%
15,CN1CCC(n2cnc(-c3ccc(F)cc3)c2-c2ccnc(NCCO)n2)CC1,-3.16%

# Biological target: Serine/threonine-protein kinase 10 (Homo sapiens) (UniProt O94804);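 also: mean percent inhibition of LOK (STK10)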
# Details: at 0.1 µM
# Chain of Serine/threonine-protein kinase 10 (Homo sapiens) (O94804 whole entry, looked up): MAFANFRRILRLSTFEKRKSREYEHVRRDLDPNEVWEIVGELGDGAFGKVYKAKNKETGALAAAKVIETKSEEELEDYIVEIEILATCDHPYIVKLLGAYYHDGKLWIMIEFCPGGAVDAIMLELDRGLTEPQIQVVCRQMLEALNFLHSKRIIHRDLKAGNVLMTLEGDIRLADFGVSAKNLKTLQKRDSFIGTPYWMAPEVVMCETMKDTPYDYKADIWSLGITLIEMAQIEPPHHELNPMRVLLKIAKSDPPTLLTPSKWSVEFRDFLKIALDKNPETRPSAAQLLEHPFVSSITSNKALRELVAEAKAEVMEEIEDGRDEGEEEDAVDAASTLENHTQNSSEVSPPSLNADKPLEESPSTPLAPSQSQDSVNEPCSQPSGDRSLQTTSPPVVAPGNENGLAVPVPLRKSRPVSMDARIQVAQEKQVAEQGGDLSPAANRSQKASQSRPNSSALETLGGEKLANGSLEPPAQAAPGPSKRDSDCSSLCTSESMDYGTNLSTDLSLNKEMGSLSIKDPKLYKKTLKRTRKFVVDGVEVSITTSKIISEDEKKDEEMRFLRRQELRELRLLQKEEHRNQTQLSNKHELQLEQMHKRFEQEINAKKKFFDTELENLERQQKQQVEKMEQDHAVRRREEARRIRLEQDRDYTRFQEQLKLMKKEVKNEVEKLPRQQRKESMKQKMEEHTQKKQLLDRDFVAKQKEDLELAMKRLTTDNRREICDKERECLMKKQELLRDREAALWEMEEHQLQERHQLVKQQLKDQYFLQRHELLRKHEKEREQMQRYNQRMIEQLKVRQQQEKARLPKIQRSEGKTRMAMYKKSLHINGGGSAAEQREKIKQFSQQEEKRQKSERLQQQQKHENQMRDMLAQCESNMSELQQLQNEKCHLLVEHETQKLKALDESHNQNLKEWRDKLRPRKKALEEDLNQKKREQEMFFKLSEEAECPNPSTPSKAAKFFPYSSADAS
row,Compound,inhibition
1,CNC(=O)c1cncc(/C=C/c2ccccc2C)c1,6.73%
2,CC(C)c1ccc(-c2cc(-c3c[nH]nc3-c3ccccn3)ccn2)cc1,0.88%
3,Fc1cccc(COc2ccc(Nc3ncncc3C#Cc3ccccc3)cc2Cl)c1,2.78%
4,NS(=O)(=O)c1ccc(N/N=C2\C(=O)Nc3cccc(CCc4ccncc4)c32)cc1,-0.95%
5,CCn1c(-c2nonc2N)nc2cncc(C(=O)NCCNC)c21,11.8%
6,CS(=O)(=O)CCNCc1ccc(-c2ccc3ncnc(Nc4ccc(OCc5cccc(C(F)(F)F)c5)cc4)c3c2)o1,9.88%
7,Cc1cc(O)cc(C)c1/C=C/c1cncc(C(=O)OC(C)(C)C)c1,5.45%
8,O=C(O[C@H]1CN[C@H](C#Cc2cc3ncnc(Nc4ccc(OCc5cccc(F)c5)c(Cl)c4)c3s2)C1)N1CCOCC1,9.8%
9,c1ccc(-c2n[nH]cc2-c2ccnc(-c3ccc(OCCn4ccnc4)cc3)c2)nc1,2.54%
10,c1cnn2ncc(-c3ccnc(NCCCN4CCOCC4)n3)c2c1,4.84%
11,O=C(O[C@H]1CN[C@H](C#Cc2cc3ncnc(Nc4ccc5c(ccn5Cc5cc(F)ccc5F)c4)c3s2)C1)N1CCOCC1,8.09%
12,O=C(O[C@H]1CN[C@H](C#Cc2cc3ncnc(Nc4ccc5c(cnn5Cc5ccccc5)c4)c3s2)C1)N1CCOCC1,0.93%
13,COc1ccc(Nc2ncc(-c3ccccc3)o2)cc1OC,-1.08%
14,CC1=C(C(=O)Nc2ccc3[nH]nc(C)c3c2)C(c2ccc(C(F)(F)F)cc2)CC(=O)N1 (stereo unspecified),2.01%
15,Cn1c(-c2nonc2N)nc2cnccc21,4.28%
16,CCS(=O)(=O)c1ccc(OC)c(Nc2ncc(-c3cccc(F)c3)o2)c1,12%
17,Cc1nnc(-c2cccc(-c3ccc(C(=O)NCC4CC4)cc3)c2)o1,6.23%
18,COc1cc2c(cc1Nc1nc(Nc3cccc(F)c3C(N)=O)c3cc[nH]c3n1)N(C(=O)CN1CCN(C(C)C)CC1)CC2,2.03%
19,COc1cc(N2CCN(C(C)C)CC2)ccc1Nc1nc(Nc2cccc(F)c2C(=O)O)c2cc[nH]c2n1,5.69%
20,NC(=O)c1ccc2c(-c3ccnc(NCCCO)n3)c(-c3ccc(F)cc3)nn2c1,5.04%
21,COc1ccccc1-c1cc(/C=C2\C(=O)Nc3ncc(Br)cc32)cc(Br)c1O,5.49%
22,COC(=O)Nc1nc2ccc(Oc3ccc(NC(=O)Nc4cc(C(F)(F)F)ccc4F)cc3)cc2s1,24.5%
23,CN1CCC(C(=O)Nc2n[nH]c3nc(-c4ccc(O)cc4)c(Br)cc23)CC1,4.1% and 3%
24,CCOc1ccc2c(-c3ccnc(Nc4cc(OC)cc(C(F)(F)F)c4)n3)cnn2n1,-0.06%
25,CC1=C(C(=O)Nc2ccc3[nH]ncc3c2)C(c2ccc(F)cc2)N=C(c2ccc(C(F)(F)F)nc2)N1 (stereo unspecified),0.31%
26,Nc1ncnc2occ(-c3ccc(NC(=O)Nc4cc(C(F)(F)F)ccc4F)cc3)c12,25% and 20.8%
